The list is not random: actives were taken first. Their share in the collection is about 9.4%.
AMA1-RON2 inh: qHTS for Inhibitors of AMA1-RON; Towards Development of Antimalarial Drug Lead: Primary Screen; Plasmodium falciparum AMA1 (3D7) - RON2 peptide interaction; AID 720542, 2013; 360,000 tested, 0.2% active; Potency, µM (titrated, usually from 58.2 µM), for inactives: at the highest dose activity change, negative = inhibition, usual class: inhibitors; AlphaScreen AMA1-biotinylated RON2 peptide binding;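 note: 0% = vehicle wells and -100% = peptide control; nearly all actives have a fitted effect of over 45% in size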
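AMA1 (3D7) with his tag at 25 nM final met compounds first, then biotinylated RON2 peptide at 25 nM; detection used donor plus acceptor beads, 10 µg/mL apiece, read by AlphaScreen after 30 min at room temperature.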
Pf growth 96h: Primary qHTS for delayed death inhibitors of the malarial parasite plastid, 96 hour incubation; P. falciparum luciferase reporter growth, 96 h; Potency, µM (doses to about 28.7 µM), inactives show at the highest dose activity change, negative = inhibition, actives largely listed as inhibitors; 320,000 tested, 6.9% active; AID 504834, 2011; note: % is set by controls: 0 for no effect and ±100 for the full control effect
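Infected RBCs, 2% Hct / 0.05% parasitemia final; luciferase-reporter P. falciparum; cpd 96 h, 37 C, 5% CO2; luciferase detection reagent; luminescence.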
SARS PLP yeast: qHTS of Yeast-based Assay for SARS-CoV PLP; S. cerevisiae expressing SARS-CoV PLpro, growth rescue; Potency, µM (doses to about 32.9 µM), for the others: at the highest dose activity, positive = growth rescue, hits mostly activators; 330,000 tested, 0.19% active; calls by dose curve; note: 0% is about no effect; nearly all actives have a fitted effect of over 55% in size
Pf growth 48h: Primary qHTS for delayed death inhibitors of the malarial parasite plastid, 48 hour incubation; AID 504832, 2011; Potency, µM (highest dose often 28.7 µM), inactives show at the top dose activity change, negative = inhibition, most hits filed as inhibitors; P. falciparum luciferase growth in erythrocytes, 48 h; 310,000 tested, 5.9% active; note: % is set by controls: 0 for no effect and ±100 for the full control effect
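First compound was added to culture medium, then infected red cells at 0.1% parasitemia and 2% hematocrit (final). After incubation at 37 C under 5% CO2, luciferase detection reagent was dispensed and light output recorded.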
Active calls of the source: *; ? = inconclusive; . = not tested or not shown; [ ] = dose if it differs, or a comment. Unless noted, calls come from the whole dose curve; as a rule, active = well fitted curve in the direction sought with a large enough effect; inconclusive = small, poorly fitted or top-dose-only effect, or another doubt; inactive = no such curve, though single readings can be large; an effect the other way counts as inactive or inconclusive. Potency is the fitted concentration of half-maximal effect.

SMILES	AMA1-RON2 inh	Pf growth 96h	SARS PLP yeast	Pf growth 48h
Cc1cc(-c2csc(N)n2)c(C)n1C	28µM*	10µM*	0%	.
C/C(=N/NC(=O)c1ccc(C)s1)c1cccnc1	18%	0%	-4%	105%
CCCCCCCCCCCCCCCC[n+]1ccccc1	11%	1.5µM*	.	3.8µM*
CCOCc1c(C(=O)Nc2ccc3nc(N4CCOCC4)sc3c2)oc2ccccc12	-3%	?	7%	15µM*
CCOC(=O)c1nnn(CC(=O)N2N=C(c3ccccc3)CC2c2ccccc2)c1C(=O)OCC (stereo not drawn)	0%	?	26%	12µM*
CN(Cc1ccccc1)C(=O)c1ccc(NC(=O)Cc2cccc(NC(=O)C3CCCN(C(=O)C4CCCC4)C3)c2)cc1 (stereo not drawn)	15%	-26%	6%	12µM*
C=CCc1cccc(CNc2nc3ccccc3n2C(C)C)c1O	-13%	?	3%	4.7µM*
COc1ccc(CSc2nnc(C)n2N)cc1[N+](=O)[O-]	-6%	-1%	0%	-13%
COc1ccccc1N1CCN(C(=O)C2CCN(S(=O)(=O)c3ccc4c(c3)CC(C)N4C(C)=O)CC2)CC1 (stereo not drawn)	18%	17%	-1%	12µM*
Cc1cc(C(=O)c2ccccc2)cc(C)c1O	17%	.	.	.
CC(=O)c1ccc(OCc2cc(C(=O)N(C)Cc3ccon3)no2)cc1	4%	7%	-1%	12%
O=C(NCc1ccco1)Nc1ccccc1Cl	0%	.	-5%	53%
Cc1ccccc1CS(=O)(=O)c1cnc2ccccc2n1	34%	.	-2%	15µM*
CC(=O)c1ccccc1NC(=O)COC(=O)/C(=C/c1ccccc1)n1nnnc1C	-16%	2.1µM*	-4%	5.9µM*
COc1ccc(NC(=O)c2cc(-c3ccccc3O)n[nH]2)cc1Cl	77%	2.1µM*	2%	2.6µM*
CC(C)OC(=O)c1ccc(NC(=O)c2cccc(-n3cnnn3)c2)cc1	4%	?	9%	12µM*
CCCCOC(=O)c1cc(=O)[nH]c2ccc(C)cc12	7%	?	0%	?
Cc1ccc(S(=O)(=O)Nc2cc3c(C(=O)Nc4ccccc4)c(C)oc3c3ccccc23)cc1	10%	1.7µM*	-8%	?
O=C1OCC2=C1C(c1ccc(F)cc1)c1cc3c(cc1N2)OCO3 (stereo not drawn)	-19%	33%	-1%	8%
O=C(CSc1nnc(Cn2c(=O)sc3ccccc32)n1-c1ccccc1)N1CCCCCC1	-10%	?	-12%	?
C[C@H](N)[C@H](O)c1cccc(O)c1	.	-10%[12.8 µM]	.	-13%[12.8 µM]
Cc1cccc(-n2nnnc2SCC(=O)NCC2(N3CCOCC3)CCCCC2)c1C	7%	?	-12%	12µM*
COc1ccc(NC(=O)CSCC(=O)OCc2cccc(OC)c2OC)cc1	8%	1%	2%	7%
COc1cccc(C(C(=O)NC2CCCCC2)N(C(=O)c2cccs2)c2ccc3c(c2)OCO3)c1 (stereo not drawn)	9%	-101%	17%	10µM*
CCOc1cc2c3c(c1)C1(Nc4ccccc4S1)C(=O)N3C(C)(C)CC2C (stereo not drawn)	?	?	-22%	.
SMILES	AMA1-RON2 inh	Pf growth 96h	SARS PLP yeast	Pf growth 48h
CCOC(=O)C1=C(N)Oc2cc(O)ccc2C1c1ccc([N+](=O)[O-])cc1 (stereo not drawn)	-7%	?	-3%	9.3µM*
COc1ccc2nc(NC(=O)CCc3nc(C4=CCN(C)CC4)no3)sc2c1	-19%	155%	5%	?
COCCCNC(=O)Cn1nc(-c2ccccc2OC)ccc1=O	-4%	21%	2%	5%
CCCCCCN=C1CC(C)(C)CC(=O)/C1=C(/O)CCC	-2%	6.6µM*	0%	?
Cc1nc(C)c(C(=O)C2=C(O)C(=O)N(CCCn3ccnc3)C2c2ccc(Cl)cc2)s1 (stereo not drawn)	-10%	?	2%	46%
O=C(NCNC(=O)c1ccccc1)c1ccccc1	-13%	-2%	-5%	.
CCOC(=O)c1cnn(-c2nc3sc4c(c3c(=O)[nH]2)CCCC4)c1N	.	23%	-10%	?
N#Cc1ccc(OCC(=O)Nc2nc(-c3cccnc3)cs2)cc1	-7%	?	2%	12µM*
CC(=O)Nc1ccc(OCCC[n+]2ccccc2)cc1	-1%	30%	0%	-4%
CC(Oc1ccc(C#N)cc1)C(=O)Nc1ccc(-n2cnnn2)cc1 (stereo not drawn)	0%	3.3µM*	0%	4.7µM*
COc1ccc(CCn2c(=N)c(C(=O)NC3CCCC3)cc3c(=O)n4ccccc4nc32)cc1	-8%	?	-16%	?
CCN=C1SC(C(=O)Nc2cccc(C(=O)O)c2)CC(=O)N1CC (stereo not drawn)	-2%	13µM*	6%	-3%
CCOC(=O)[C@H]1[C@H]2COc3ccc(Cl)cc3[C@@H]2N2C(=O)CN(Cc3ccc(C)cc3)C(=O)[C@@]12C	-4%	?	-6%	12µM*
C=Cn1ccnc1P(=S)(c1ccc(N(C)C)cc1)c1nccn1C=C	13%	?	-6%	-13%
O=C1/C(=C/c2ccc(O)cc2)SC(=S)N1CC1CCCO1 (stereo not drawn)	-13%	?	-2%	-27%
C[C@H](CO)N1C[C@H](C)[C@@H](CN(C)Cc2ccccc2)OCCCC[C@H](C)Oc2ccc(N(C)C)cc2C1=O	-6%	.	.	.
COC(=O)c1ccc(-c2ccc(/C=N/NC(=O)Cc3nnc(N)s3)o2)cc1	28%	128%	-3%	60%
Oc1c(C=NCc2ccc(F)cc2)[nH]c2ccc(Br)c(Cl)c12	.	.	?	2.6µM*
Oc1ccccc1-c1cncn1Cc1ccccc1	-2%	15µM*	1%	.
Cc1cccc(OCC(=O)Nc2nc(-c3ccncc3)cs2)c1	3%	7%	-1%	-9%
Cc1ccccc1Cn1c(=N)n(CC(O)c2ccco2)c2ccccc21 (stereo not drawn)	?	?	-4%	9.3µM*
CC[N+](CC)(CCNC(=O)C(=O)NCC[N+](CC)(CC)Cc1ccccc1Cl)Cc1ccccc1Cl	.	6µM*	.	?
CCn1c2ccccc2c2cc(NC(=O)COC(=O)Cc3cn4ccsc4n3)ccc21	-26%	?	3%	16%
Cc1cccc(N2CCN(C(=S)NCCc3ccccc3)CC2)c1C	17%	55%	-3%	16%
CSCCC(NS(=O)(=O)c1ccc2c(c1)oc(=O)n2C)C(=O)NC1CCN(Cc2ccccc2)CC1 (stereo not drawn)	-11%	1.9µM*	1%	8%
Cc1cc(C)c(C(=O)CSc2n[nH]c(-c3ccncc3)n2)c(C)c1	7%	-10%	-1%	-13%
Cn1cc(C(=O)c2ccc(Cl)cc2Cl)cc1C(=O)N/N=C(\N)COc1ccc(Cl)cc1	38%	9.3µM*	21%	0%
COc1ccccc1NC(=S)NC(NC(=O)CC(C)C)C(Cl)(Cl)Cl (stereo not drawn)	-7%	?	1%	15µM*
N#Cc1cccc(Oc2ccc(S(=O)(=O)N3CCCC3)cn2)c1	12%	-2%	-1%	38%
